Records with an inconclusive call do not appear. Values without a mark were called inactive. Activity calls are given as the source filed them. Calls come from the whole dose curve; as a rule, active = well fitted cell-killing curve with a large enough effect; inconclusive = small, poorly fitted or top-dose-only effect, or effect the other way; inactive = no such curve, though single readings can be large or run the other way.
assay: Viability qHTS for spleen associated tyrosine kinase inhibitor (SYKi) drug resistant MV4-11 cells (AID 1963824); settings: SYKi-resistant MV4-11 viability, CellTiter-Glo, 72 h; series mostly up to 45 µM; viability, % of control: at the top concentration; note: nearly all actives have a fitted effect of over 35% in size
Procedure, shortened: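 SYK inhibitor-resistant MV4-11 AML cells, 500 per well, added to predispensed compounds and incubated 72 hr at 37 C, 5% CO2. Viability measured by CellTiter-Glo luminescence after 10 min at room temperature.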
Potency is the fitted concentration of half-maximal effect.

SMILES | Potency | viability, % of control
CCC/C=C/C(=O)O[C@H]1CC(C)(C)CC2[C@@]13[C@H](O)C[C@]1(C)[C@@]2(CCC2[C@@]4(C)CC[C@H](O[C@@H]5O[C@H](C(=O)O)[C@@H](O)[C@H](O[C@@H]6O[C@H](CO)[C@H](O)[C@H](O)[C@H]6O[C@@H]6O[C@@H](C)[C@H](O)[C@@H](O)[C@H]6O[C@@H]6OC[C@](O)(CO)[C@H]6O)[C@H]5O[C@@H]5O[C@H](CO)[C@H](O)[C@H](O)[C@H]5O)C(C)(C)C4CC[C@]21C)O[C@H]3O (some centres undefined) | 2.75 µM (active) | –
CC(C)n1nc(Cc2cccc3ccccc23)c2c(N)ncnc21 | 8.2 µM (active) | –
CCCCCCCOc1cc2c(cc1/C(C)=C/c1ccc(C(=O)O)cc1)C(C)(C)CCS2(=O)=O | 11.6 µM (active) | –
CC(=O)c1ccc(O[C@@H]2O[C@H](CO)[C@@H](O)[C@H](O)[C@H]2O)cc1 | – | 84.4%
CO[C@H]1/C=C/[C@@](C)(O)/C=C/C(=O)O[C@H](C)[C@@H](C)CC/C=C/1C | 12.8 µM (active) | –
CC(=O)C1=CCC2C3CC=C4CC(O)CC(O)C4(C)C3C(O)CC12C (centres undefined) | 16.1 µM (active) | –
OC(CNCCc1c[nH]c2ccccc12)Cn1c2ccccc2c2ccccc21 (centres undefined) | 5.17 µM (active) | –
COc1c2cc(c(O)c1OC)CCCCC(O)CCc1ccc(O)c-2c1 (centres undefined) | 14.3 µM (active) | –
O=C1OC(c2ccc(O)cc2)(c2ccc(O)cc2)c2ccccc21 | 18.8 µM (active) | –
COc1cc2ncnc(Nc3ccc(F)c(Cl)c3)c2cc1O | 9.2 µM (active) | –
CC(=O)O[C@@H]1CC2C(/C=C(\C)C(=O)[C@@]3(O)C[C@@H](C)[C@H](OC(=O)c4ccccc4)C3/C=C/1C)C2(C)C (some centres undefined) | 10 µM (active) | –
C[C@@H]1O[C@@H](O[C@@H]2[C@@H](O)[C@H](O[C@H]3[C@H](O[C@H]4CC[C@@]5(C)C(CC[C@]6(C)C5CC=C5[C@@H]7CC(C)(C)CC[C@]7(C(=O)O[C@@H]7O[C@H](CO)[C@@H](O)[C@H](O)[C@H]7O[C@@H]7O[C@@H](C)[C@H](O[C@@H]8O[C@@H](C)[C@H](O)[C@@H](O)[C@H]8O)[C@@H](O)[C@H]7O)CC[C@]56C)[C@@]4(C)CO)O[C@H](C(=O)O)[C@@H](O)[C@@H]3O)O[C@H](CO)[C@H]2O)[C@H](O)[C@H](O)[C@H]1O (some centres undefined) | – | 108% [at 9.25 µM]
Cc1nc2ccccc2n1Cc1ccc(Cl)cc1 | 0.422 µM (active) | –
C[C@]12CC/C(=N\OCC(=O)O)C=C1CC[C@@H]1[C@@H]2[C@@H](O)C[C@@]2(C)[C@H]1CC[C@]2(O)C(=O)CO | – | 106%
CCc1ccc(N(CC(C)C)S(=O)(=O)c2ccc(OCC3CCOCC3)c(CO)c2)cc1 | 18.6 µM (active) | –
CC1(C)CC[C@]2(C(=O)O[C@@H]3O[C@H](CO)[C@@H](O)[C@H](O)[C@H]3O)CC[C@]3(C)C(=CCC4[C@@]5(C)C[C@@H](O)[C@H](O)[C@@](C)(CO)C5[C@H](O)C[C@]43C)C2[C@@H]1O (some centres undefined) | – | 87.2% [at 17.3 µM]
CC1=CC2/C=C(\C)CCC3OC(C)(C)OC3CCC(=O)C23C(=O)NC(CC(C)C)C3C1C (centres undefined) | 7.96 µM (active) | –
CC(=O)N[C@H](Cc1c[nH]c2ccccc12)C(=O)OCc1cc(C(F)(F)F)cc(C(F)(F)F)c1 | 23.1 µM (active) | –
Cc1[nH]c(/C=C2\C(=O)Nc3cc(-c4ccccc4)ccc32)c(C)c1CCC(=O)O | 10.3 µM (active) | –
CC1CCCC(SCC(O)C(=O)O)CC(=O)c2c(O)cc(O)cc2CC(=O)O1 (centres undefined) | 2.24 µM (active) | –

SMILES | Potency | viability, % of control
C/C(=C\C(=O)C(C)C1CCC2C3=C(CCC21C)C1(C)CCC(=O)C(C)(C)C1(O)CC3)C(C)(C)O (centres undefined) | 10 µM (active) | –
CC1(C)C[C@H]2C3=CCC4[C@@]5(C)CC[C@H](O[C@H]6O[C@H](C(=O)O)[C@@H](O)[C@H](O)[C@H]6O[C@H]6O[C@H](CO)[C@@H](O)[C@H](O)[C@H]6O[C@@H]6O[C@H](CO)[C@@H](O)[C@H](O)[C@H]6O)[C@](C)(CO)C5CC[C@@]4(C)[C@]3(C)CC[C@@]2(C)[C@H](O[C@@H]2OC[C@H](O)[C@H](OC3O[C@H](CO)[C@@H](O)[C@H](O)[C@H]3O)[C@H]2O)[C@@H]1O (some centres undefined) | – | 93.8% [at 9.25 µM]
CC(=O)c1cc2c(cc1O)OC(C)(C)C=C2 | – | 69%
C/C=C(/COC(=O)/C(C)=C/C)C(=O)OC/C=C/c1ccc(OC)cc1 | 12.8 µM (active) | –
Cc1ccccc1CN1CCn2c1nc1c(c2=O)CN(Cc2ccccc2)CC1 | – | 96%
C=C1C(=O)O[C@@H]2C[C@@]3(C)CCC[C@H](C)C3=C[C@H]12 | 7.31 µM (active) | –
Cn1cc(C2=C(c3cn(CCCSC(=N)N)c4ccccc34)C(=O)NC2=O)c2ccccc21 | 0.411 µM (active) | –
C[C@H](NC(c1cccc(C[P+](=O)O)c1)[C@H](C)O)c1ccc(Cl)c(Cl)c1 (some centres undefined) | – | 99.1%
CC1=C(C)C(=O)OC(C(C)C2C(O)CC3C4C5OC5C5(O)CC(OC6OC(CO)C(OC7OC(C)C(O)C(O)C7O)C(O)C6O)CC(O)C5(C)C4CCC32C)C1 (centres undefined) | – | 80.7% [at 17.3 µM]
O=C(O)/C=C/c1cc2c(cc1O[C@@H]1O[C@H](CO)[C@@H](O)[C@H](O)[C@H]1O)OCO2 | – | 69.4%
CCCCCCCCCCCCOCCOCCOCCOCCOCCOCCOCCOCCOCCO | 5.96 µM (active) | –
CC1(CO)CCCC2(C)C3COC(=O)C3=CC(O)C12 (centres undefined) | – | 81.4%
CCCCCCCCn1cc(CN(CC)CC)c2cc(-c3cnc(N)nc3)ccc21 | 2.59 µM (active) | –
CSCC[C@H](NC(=O)[C@H](CO)NC(=O)[C@H](CCC(=O)O)NC(C)=O)C(=O)N[C@H](C=O)CC(=O)O | 1.5 µM (active) | –
CC(Oc1ccc2[nH]nc(/C=C/c3cnn(CCO)c3)c2c1)c1c(Cl)cncc1Cl (centres undefined) | 0.0116 µM (active) | –
CC(C)Oc1ccc(-c2cnc3c(-c4ccnc5ccccc45)cnn3c2)cc1 | 4.11 µM (active) | –
CCOc1ccc2nc(SCCN3CCOCC3)[nH]c2c1 | – | 73.3%
C=C1C(=O)O[C@@H]2[C@H]1CCC(C)=C1CCC(=O)O[C@]12C | 2.59 µM (active) | –
Cc1ccn(-c2cc(Cl)ccc2[C@@H](Oc2cc(-c3ccc(C[C@H](N)C(=O)O)cc3)nc(N)n2)C(F)(F)F)n1 | 20.6 µM (active) | –

Reference: PubChem BioAssay (NCATS)
